The results in this text go back to PubChem BioAssay (NCI).

The panel holds about 83,000 compounds, 20% with a hit somewhere; the sample as a whole holds those more often.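 Interpretation: 100, growth as untreated; towards 0, rising growth inhibition; 0, no net growth; 0 to -100, cell death. Compounds scoring below 10 were considered active.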 Calls of active or inactive are those of the source.

This test concerns RPMI-8226 leukemia. The test is described as follows: NCI-60 one-dose screen, 48 h (100 = growth as untreated, 0 = no growth, -100 = all killed). The conditions noted are these: 10 µM unless noted. The protocol:
Growth inhibition of the RPMI-8226 human tumor cell line is measured as a screen for anti-cancer activity. Cells are grown in 96 well plates and exposed to the test compound for 48 hours. Compounds are tested at a single concentration, which is 10^-5 M for most compounds. The reported endpoint is percent growth (GI% or GIPRCNT), where numbers from 0 - 100% represent growth inhibition, and numbers from -100% - 0 represent cell death. For example, a value of 40 represents 60% growth inhibition. A value of 0 means no net growth occurred over the course of the experiment. A value of -40 indicates 40% of cells at the beginning of the experiment died by the end of the experiment. A value of -100 means all cells are dead at the end of the experiment.
NCI-60 Human Tumor Cell Lines Screen was performed using the standard one-dose NCI protocol, which is described in more detail at https://dtp.cancer.gov/discovery_development/nci-60/default.htm.
Compounds with GIPRCNT values below 10 were considered active. Activity score was based on GIPRCNT using the following formula: […]
Score is 0 for GIPRCNT values of 100 or above, 50 for GIPRCNT values of 0, and 100 for GIPRCNT values of -100.
On to `C=C1C(=O)O[C@H]2[C@H]1CC/C(COC(=O)/C=C\C(=O)NCc1ccc(Cn3c(=O)sn(CCI)c3=O)cc1)=C\CC[C@@]1(C)O[C@@H]21`, for which the growth was 22.4% (inactive).

For `O=S(=O)(Nc1ccc(F)cc1F)c1ccc(-c2cnc(C3CC3)o2)cc1`, the growth is 18.1% (inactive).

Take `O=C(NNC(=O)c1ccc(NC(=O)c2ccccn2)cc1)Nc1ccc([N+](=O)[O-])cc1`: the growth was 106% (inactive).

With `CSc1nc2ccccc2cc1/C=[N+](\[O-])c1ccccc1`, the growth was 14.5% (inactive).

In the case of `N#CC1=C(N)Oc2c(c(=O)[nH]c3ccc(Cl)cc23)C12C(=O)c1ccccc1C2=O`, the growth was 96.2% (inactive).

Consider `COc1ccc(/C=C/C(=O)c2cccc(OCCCCOc3cccc(C(=O)/C=C/c4ccc(OC)c(OC)c4)c3)c2)cc1OC`, for which the growth was 35.6% (inactive).

On to `O=C(O)c1cn(C2CC2)c2cc(N3CCN(C(=O)N(c4ccccc4)c4nc(-c5ccccc5)cs4)CC3)c(F)cc2c1=O`, for which the growth was 9.25% (active).

With `CCCC/C(CC)=N\NS(=O)(=O)c1ccc([N+](=O)[O-])cc1`, the growth is 101% (inactive).

Turning to `C#CCOc1ccc2ncnc(Nc3ccc(NC(=O)C=C)cc3)c2c1`, the growth was -29.4% (active).

As to `N#C/C(=C\c1c(-c2ccccc2)[nH]c2ccccc12)C(N)=O`, the growth was 46.2% (inactive).

In the case of `Cn1c(=O)c2nc(/C=C/c3ccccc3)c(=O)[nH]c2n(C)c1=S`, the growth was 110% (inactive).

Take `C=C(C)[C@@H]1CC[C@]2(C(=O)O)CC[C@]3(C)[C@H](CC[C@@H]4[C@@]5(C)CCC(NC(=O)c6cccc(OC(C)=O)c6OC(C)=O)C(C)(C)[C@@H]5CC[C@]43C)[C@@H]12` (stereo not given in full): the growth is -17.8% (active).

Consider `COc1ccc(/C=N\Nc2nc(SCCC(C)C)nc(-c3ccc(OC)cc3)c2C#N)cc1`, for which the growth is 54.4% (inactive).

Consider `CCOC(=O)c1c2c(n3cccc(F)c13)C(=O)c1ncccc1C2=O`, for which the growth was 37.5% (inactive).

As for `c1cnc2c(-c3nc4ccc5[nH]ncc5c4c4c3CCCC4)c[nH]c2c1`, the growth is 34.5% (inactive).

On to `CN(C)c1ccc(C(=O)OCCCCCCl)cc1`, for which the growth is 106% (inactive).

`Cc1sc2nc(NCCc3c[nH]c4ccc(Cl)cc34)[nH]c(=O)c2c1C`: the growth is 18.8% (inactive).

In the case of `CC(C)c1ccc(Cc2cnc(NC(=O)c3cc(Br)cs3)s2)cc1`, the growth was 22.6% (inactive).

For `Nc1ncnc2c1c(-c1cccc(Cl)c1)nn2CC(=O)N1CCOCC1`, the growth is 108% (inactive).

With `Oc1c(Br)cc(Br)c2ccc(Cn3cc(-c4ccc(C(F)(F)F)cc4)nn3)nc12`, the growth was -1.77% (active).

Regarding `CS(=O)(=O)Nc1cc(-c2ccc3ncnc(Nc4ccc5c(cnn5Cc5ccc(F)cc5)c4)c3c2)cnc1Cl`, the growth was 9.43% (active).

With `COc1cc(-c2cncn2-c2ccc(-c3nc4ccc(F)cc4s3)cc2)ccc1F`, the growth is 53.6% (inactive).

For the molecule `Cc1ccc(C[P+](c2ccccc2)(c2ccccc2)c2ccccc2)cc1`, the growth is -17.6% (active).

Take `O=C1/C(=C\c2ccc3nccnc3c2)SC(=S)N1CCc1ccc(O)cc1`: the growth was 68.2% (inactive).

Consider `COc1ccc(-c2cc(-c3cccnc3)nc3sc4c(=O)[nH]c(-c5ccc(Cl)cc5)nc4c23)cc1OC`, for which the growth was 88.8% (inactive).

As to `CNC(=O)c1[nH]cc(-c2ccc(OC)cc2)c1-c1cc(OC)c2c(c1OC)OCO2`, the growth was 108% (inactive).

For the molecule `Cc1ccc2c(c1)=C/C(=C\c1cc(-c3ccccc3)oc1O)C(=O)N=2`, the growth is 94.2% (inactive).

As for `CCCCCCC12CCC(=O)N1CCc1cncn12` (stereo not given), the growth was 94.6% (inactive).

Turning to `C1CCC([PH+](C2CCCCC2)C2CCCCC2[PH+](C2CCCCC2)C2CCCCC2)CC1.[Au].[CH-]1CCCCC1C1CCCC[N-]1` (stereo not given), the growth is -15.6% (active).

In the case of `CC(=O)n1nc(C(=O)OC(C)(C)c2ccccc2)c2ccccc21`, the growth is 102% (inactive).

In the case of `O=C(OC(CO)C(=O)NC12CC3CC(CC(C3)C1)C2)c1ccc(Cl)cc1` (stereo not given), the growth is 98% (inactive).

Regarding `Cc1ccc2c(n1)C(=O)C(Br)=C(CC(C)C)C2=O`, the growth is 53% (inactive).

On to `O=C(O)c1cn(C2CC2)c2cc(N3CCN(Cc4ccc5ccccc5c4O)CC3)c(F)cc2c1=O`, for which the growth was 73.5% (inactive).

In the case of `CCOC(=O)c1csc(NC(=O)COc2ccc(/C=C3\Oc4ccccc4C3=O)cc2)n1`, the growth is 79.5% (inactive).

In the case of `CC(=O)c1c(C)nc(SCC(=O)Nc2cccc(O)c2)n1-c1ccc(Cl)cc1`, the growth is 97% (inactive).

With `O=c1c2cccc3c(N4CCCC4)ccc(c32)c2nc3ccccc3n12`, the growth is 75.7% (inactive).

With `Cn1cc(-c2csc(-c3cn(C(=O)OC(C)(C)C)c4ccc(Br)cc34)n2)c2ccnc(Cl)c21`, the growth was 79.4% (inactive).

With `CC1CCN(S(=O)(=O)c2ccc(S(=O)(=O)N3CCCC(c4nc5c(nnn5Cc5cccc(Cl)c5)c(=O)[nH]4)C3)cc2)CC1` (stereo not given), the growth is 19.9% (inactive).

`N#Cc1ccc2c(c1)C(=O)c1c-2n(CCCN)c(=O)c2cc([N+](=O)[O-])ccc12`: the growth was -45.5% (active).

Regarding `COc1ccc(Nc2nc(-c3cc(O)c(C)c(C)c3O)cs2)cc1`, the growth is 33.6% (inactive).
